Among the data in PubChem BioAssay (EPA / NIEHS) are outcome and AC50 values, retold here.

By AC50 is commonly meant the midpoint of the concentration-response curve, whichever way the signal moves.

Each structure is given as a SMILES string. Several values for one entry are separate records, joined by “and”; a condition that tells them apart may be missing. Identical values can stand only once. A structure can be active in one record and inactive in another. Activity calls are given as the source filed them. Rule for the calls: active = hit-call score of the fitted dose curve at least 0.9, where 1 is the maximum; inactive = score below 0.9.

Read-out in assay [1]: Matrix Metallopeptidase 1 (MMP1), MMP1 (gene 4312)
Kind of assay: BSK_BF4T_MMP1: BioMAP Diversity Plus: BF4T Assay for Matrix Metallopeptidase 1 (MMP1) Biomarker Activity (AID 2284270). The settings on record: primary human bronchial epithelial cells with fibroblasts. The gist of the method: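 MMP-1 quantified by ELISA in primary human bronchial epithelial/dermal fibroblast co-cultures, 24 hours post-dosing, with DMSO as baseline; parallel sulforhodamine B staining (560 nm) tracks overt cytotoxicity.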

Read-out in assay [2]: Tissue plasminogen activator (tPA), PLAT (gene 5327)
Kind of assay: BSK_BF4T_tPA: BioMAP Diversity Plus: BF4T Assay for Tissue plasminogen activator (tPA) Biomarker Activity (AID 2284272). The settings on record: primary human bronchial epithelial cells with fibroblasts. A digest of the protocol:
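tPA level quantified by ELISA at 24 h post-treatment in bronchial epithelial/dermal fibroblast co-cultures, gain of signal scored against DMSO baseline. Parallel cultures stained with 0.1% SRB (560 nm) to flag overt cytotoxicity.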

Read-out in assay [3]: Plasminogen Activator Inhibitor-1 (PAI1), SERPINE1 (gene 5054)
Kind of assay: BSK_BF4T_PAI1: BioMAP Diversity Plus: BF4T Assay for Plasminogen Activator Inhibitor-1 (PAI1) Biomarker Activity (AID 2284273). Conditions: primary human bronchial epithelial cells with fibroblasts. A digest of the protocol: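 PAI-1 levels quantified by ELISA 24 h post-dosing in bronchial epithelial cell plus dermal fibroblast cultures. Signal gain referenced to DMSO baseline. Sulforhodamine B total-protein staining of parallel wells checked cytotoxicity.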

Read-out in assay [4]: urokinase Plasminogen Activator (uPA), PLAU (gene 5328)
Kind of assay: BSK_BF4T_uPA: BioMAP Diversity Plus: BF4T Assay for urokinase Plasminogen Activator (uPA) Biomarker Activity (AID 2284275). The settings on record: primary human bronchial epithelial cells with fibroblasts. A digest of the protocol: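 uPA levels measured by ELISA at 24 hours in BF4T cultures (bronchial epithelial cells plus dermal fibroblasts) and compared with DMSO; cytotoxicity tracked in parallel cultures by sulforhodamine B staining.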

Read-out in assay [5]: Matrix Metallopeptidase 9 (MMP9), MMP9 (gene 4318)
Kind of assay: BSK_BF4T_MMP9: BioMAP Diversity Plus: BF4T Assay for Matrix Metallopeptidase 9 (MMP9) Biomarker Activity (AID 2284276). The settings on record: primary human bronchial epithelial cells with fibroblasts. The gist of the method: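 MMP-9 levels were measured by ELISA after 24 h exposure of bronchial epithelial cell/dermal fibroblast co-cultures, with DMSO as baseline. Parallel cultures were stained with 0.1% SRB after TCA fixation, read at 560 nm, to flag overt cytotoxicity.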

Read-out in assay [6]: Interferon-inducible T-cell alpha chemoattractant (ITAC), CXCL11 (gene 6373)
Kind of assay: BSK_BE3C_ITAC: BioMAP Diversity Plus: BE3C Assay for Interferon-inducible T-cell alpha chemoattractant (ITAC) Biomarker Activity (AID 2284279). Conditions: primary human bronchial epithelial cells. A digest of the protocol: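 ELISA read-out of I-TAC after 24 h chemical dosing of human lung primary bronchial epithelial cells; gain-of-signal fit vs DMSO baseline. Parallel SRB total-protein staining (0.1% SRB, 10% TCA fixation, 560 nm) assessed cytotoxicity.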

Read-out in assay [7]: Interleukin-8 (IL8), CXCL8 (gene 3576)
Kind of assay: BSK_BE3C_IL8: BioMAP Diversity Plus: BE3C Assay for Interleukin-8 (IL8) Biomarker Activity (AID 2284280). Conditions: primary human bronchial epithelial cells. A digest of the protocol: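 Primary human bronchial epithelial cells (BE3C system) were exposed to test chemical for 24 h, and IL-8 levels were then measured by ELISA. Activity was fitted in the positive (gain-of-signal) direction against a DMSO negative-control baseline.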

Read-out in assay [8]: Epidermal growth factor receptor (EGFR), EGFR (gene 1956)
Kind of assay: BSK_BE3C_EGFR: BioMAP Diversity Plus: BE3C Assay for Epidermal growth factor receptor (EGFR) Biomarker Activity (AID 2284281). The settings on record: primary human bronchial epithelial cells. A digest of the protocol: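 Human primary bronchial epithelial cells were exposed to compound for 24 h, and cell-surface EGFR was then quantified by ELISA. Activity was fitted in the positive direction against the DMSO vehicle baseline.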

Read-out in assay [9]: KRT18 (gene 3875)
Kind of assay: BSK_BE3C_Keratin818: BioMAP Diversity Plus: BE3C Assay for Keratin 818 Biomarker Activity (AID 2284282). The settings on record: primary human bronchial epithelial cells. A digest of the protocol:
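ELISA read-out of Keratin 8/18 in BE3C human bronchial epithelial cultures, 24 h post-dosing; positive-direction fit vs DMSO baseline.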

Read-out in assay [10]: Matrix Metallopeptidase 9 (MMP9), MMP9 (gene 4318)
Kind of assay: BSK_BE3C_MMP9: BioMAP Diversity Plus: BE3C Assay for Matrix Metallopeptidase 9 (MMP9) Biomarker Activity (AID 2284283). Conditions: primary human bronchial epithelial cells. A digest of the protocol:
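Human primary bronchial epithelial cells exposed 24 h to compound. MMP9 quantified by ELISA. SRB total-protein staining of parallel cultures assesses cytotoxicity. Positive-direction fit relative to DMSO.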

Read-out in assay [11]: Plasminogen activator inhibitor-1 (PAI1), SERPINE1 (gene 5054)
Kind of assay: BSK_CASM3C_PAI1: BioMAP Diversity Plus: CASM3C Assay for Plasminogen activator inhibitor-1 (PAI1) Biomarker Activity (AID 2284284). Conditions: primary human coronary artery smooth muscle cells.

Read-out in assay [12]: Monocyte Chemoattractant Protein-1 (MCP1), CCL2 (gene 6347)
Kind of assay: BSK_hDFCGF_MCP1: BioMAP Diversity Plus: hDFCGF Assay for Monocyte Chemoattractant Protein-1 (MCP1) Biomarker Activity (AID 2284285). Conditions: primary human foreskin fibroblasts. A digest of the protocol:
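MCP-1 ELISA readout was taken 24 hours after dosing primary human dermal fibroblasts in the hDFCGF system, with DMSO as baseline. Parallel sulforhodamine B staining of total protein tracked overt cytotoxicity.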

Read-out in assay [13]: Vascular cell adhesion molecule 1 (VCAM1), VCAM1 (gene 7412)
Kind of assay: BSK_IMphg_VCAM1: BioMAP Diversity Plus: IMphg Assay for Vascular cell adhesion molecule 1 (VCAM1) Biomarker Activity (AID 2284286). Conditions: primary human endothelial cells with macrophages. The gist of the method:
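ELISA read-out of VCAM-1 on venular endothelial cell/macrophage co-cultures at 24 h post-treatment, with DMSO as baseline and positive-direction fitting. Parallel sulforhodamine B total-protein staining (560 nm) served as the overt cytotoxicity measure.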

Read-out in assay [14]: Intercellular Adhesion Molecule 1 (ICAM1), ICAM1 (gene 3383)
Kind of assay: BSK_hDFCGF_ICAM1: BioMAP Diversity Plus: hDFCGF Assay for Intercellular Adhesion Molecule 1 (ICAM1) Biomarker Activity (AID 2284287). The settings on record: primary human foreskin fibroblasts. A digest of the protocol:
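ICAM-1 ELISA readout 24 h after dosing, DMSO as baseline, in human dermal foreskin fibroblast cultures. Cytotoxicity checked in parallel wells by SRB staining (0.1% SRB, 10% TCA fixation, 560 nm).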

Read-out in assay [15]: CD40, CD40 (gene 958)
Kind of assay: BSK_IMphg_CD40: BioMAP Diversity Plus: IMphg Assay for CD40 Biomarker Activity (AID 2284288). Conditions: primary human endothelial cells with macrophages. A digest of the protocol: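 ELISA read-out of cell-surface CD40 at 24 h in human venular endothelial cell/macrophage co-cultures. Activity fitted in the positive direction against DMSO; parallel SRB staining (560 nm) gauges overt cytotoxicity.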

Read-out in assay [16]: TIMP metallopeptidase inhibitor 2 (TIMP2), TIMP2 (gene 7077)
Kind of assay: BSK_hDFCGF_TIMP2: BioMAP Diversity Plus: hDFCGF Assay for TIMP metallopeptidase inhibitor 2 (TIMP2) Biomarker Activity (AID 2284289). Conditions: primary human foreskin fibroblasts. A digest of the protocol: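 Primary human foreskin fibroblasts in the hDFCGF system, dosed for 24 h; TIMP-2 level measured by ELISA, fitted in the positive direction against DMSO; cytotoxicity checked in parallel by sulforhodamine B total protein staining.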

`NC(O)(C(F)(F)F)C(F)(F)F`: the result in assay [1], in assay [2], in [3], in assay [4], in assay [5] and in assay [6] was inactive. For the same molecule, the outcome in [7], in assay [8], in [9], in [10], in [11] and in assay [12] was inactive. Besides, the outcome in assay [13], in assay [14], in assay [15] and in assay [16] was inactive.

`NS(=O)(=O)C(F)(F)C(F)(F)C(F)(F)C(F)(F)C(F)(F)C(F)(F)F`: the result in assay [1], in assay [2], in assay [3], in assay [4], in [5] and in [6] was inactive. For the same molecule, the result in assay [8], in assay [9], in assay [11], in assay [12], in assay [13] and in [14] was inactive. Further, the AC50 in assay [6] is 30 µM (active); in assay [7] it was 25.1 µM (active) and 15.2 µM (active); in assay [10] it was 13.9 µM (active) and 15 µM (active); in assay [15] it was 39.5 µM (active) and 25.4 µM (active).

`CCN=C1C=CC(=C(c2ccc(N(CC)CC)cc2)c2ccc(N(CC)CC)cc2)c2ccccc21`: the AC50 in assay [6] was 2.7 µM (active) and 2.3 µM (active); in assay [9] it was 1.61 µM (active) and 1.51 µM (active); in [10] it was 1.07 µM (active) and 490 nM (active); in [11] it was 5.67 µM (active) and 5.38 µM (active); in assay [12] it was 1.63 µM (active) and 1.44 µM (active); in assay [14], 1.9 µM (active) and 1.77 µM (active). The outcome in assay [8] was inactive.

As to `C=CC(=O)OCCC(F)(F)C(F)(F)C(F)(F)C(F)(F)F`, the result in assay [1], in assay [2], in [3], in [4], in [5] and in assay [6] was inactive. The result in [8], in assay [9], in assay [10], in assay [11], in [12] and in assay [13] was inactive. In addition, the outcome in [15] was inactive. Besides, the concentration at half-maximal activity (AC50) in [12] was 20.3 µM (active); in [14], 30 µM (active) and 38.2 µM (active).

In the case of `OCCCCC(F)(F)C(F)(F)C(F)(F)C(F)(F)F`, the outcome in assay [1], in [2], in [3], in assay [4], in assay [5] and in [6] was inactive. The outcome in assay [8], in [9], in [10], in assay [11], in assay [12] and in assay [13] was inactive. Also, the result in [14] and in assay [15] was inactive.

In the case of `NC(=O)C(F)(F)C(F)(F)C(F)(F)F`, the result in assay [1], in [2], in assay [3], in assay [4], in [5] and in assay [6] was inactive. In addition, the outcome in assay [7], in assay [8], in assay [9], in assay [10], in assay [11] and in [12] was inactive. The result in assay [13], in assay [14], in assay [15] and in assay [16] was inactive.
